# Mtb bLac sens: beta-lactam sensitization of Mtb H37Rv; M. tuberculosis H37Rv growth with meropenem, percent inhibition; hit rate 0.27% among 330,000; inhibition, % at 25 µM; call rule not given here;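 note: growth measured after seven days incubation then overnight dye step; 0% = bacteria only wells and 100% = bacteria with antibiotic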
# RecA intein inh: inhibitors of M. tuberculosis RecA intein splicing. P9WHJ3. cell-free RecA intein splicing, fluorescence. inhibition, % (concentration not given with the values). hit rate 0.75% among 290,000. AID 2221; in the data active = inhibition above about 30%; inconclusive = no clear call, values can overlap the other calls;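 note: 0% = vehicle wells and 100% = reference inhibitor control wells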
# UGM FP inh: blocks M. tuberculosis UGM enzyme; P9WIQ1; purified UGM, fluorescence polarization probe displacement; AID 504406; hit rate 0.06% among 320,000; inhibition, % at 10 µM; in the data active = inhibition above about 10%, passing the limit was not always enough; inconclusive = no clear call, values can overlap the other calls
# GDH-TPI counter-1: counter-screen for M. tuberculosis FBA inhibitors: GDH-TPI coupled enzymes | GDH-TPI coupled enzyme counterscreen, NADH absorbance | inhibition, % at 4.8 µM | hit rate 1.2% among 360,000; in the data active = inhibition above about 30%;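 note: 0% = DMSO wells and 100% = wells lacking the enzyme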
# Mtb FBA inh: inhibits M. tuberculosis FBA enzyme; AID 588726; inhibition, % at 1 µM; P9WQA3; hit rate 2.3% among 360,000; purified M. tuberculosis FBA, fluorescence read-out;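 note: 0% = vehicle and 100% = reference inhibitor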
# Target sequence (P9WQA3 whole entry, looked up): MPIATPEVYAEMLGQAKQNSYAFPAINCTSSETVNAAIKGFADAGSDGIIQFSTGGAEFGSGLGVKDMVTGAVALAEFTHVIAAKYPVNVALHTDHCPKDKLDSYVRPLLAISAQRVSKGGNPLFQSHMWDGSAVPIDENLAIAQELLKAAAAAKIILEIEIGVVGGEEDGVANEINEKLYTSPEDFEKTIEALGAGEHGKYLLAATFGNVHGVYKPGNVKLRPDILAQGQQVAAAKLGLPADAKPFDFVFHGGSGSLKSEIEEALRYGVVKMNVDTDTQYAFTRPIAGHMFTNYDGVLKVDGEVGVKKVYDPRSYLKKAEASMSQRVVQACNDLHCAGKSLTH
# Rv3671c inh: inhibits the M. tuberculosis serine protease Rv3671c | P9WHR9 | inhibition, % at 5.96 µM | hit rate 0.048% among 320,000; in the data active = inhibition above about 38%;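 note: extracellular domain of Rv3671c used as enzyme; 0% = enzyme with DMSO and 100% = no enzyme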
# Mtb FBA inh conf: Mtb FBA inhibition, confirmed. shares compounds with Mtb FBA inh. purified M. tuberculosis FBA, fluorescence read-out. inhibition, % at 1 µM. hit rate 78% among 5,600. AID 651616;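 note: 0% = vehicle wells and 100% = reference inhibitor wells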
# GDH-TPI counter-2: GDH-TPI inhibition counter-screen for FBA inhibitors; shares compounds with Mtb FBA inh; GDH-TPI coupled enzyme counterscreen, fluorescence; inhibition, % at 1 µM; hit rate 81% among 5,600; in the data active = inhibition above about 10%
# The depositor's hits bear a star; ? = inconclusive; . = no result given; + = active, no number. An excerpt weighted towards active compounds, which were near 4% of everything screened. Cut-off read from the data, not from the text of the source, unless noted: active = inhibition above about 27%; inactive = the rest.
SMILES,Mtb bLac sens,RecA intein inh,UGM FP inh,GDH-TPI counter-1,Mtb FBA inh,Rv3671c inh,Mtb FBA inh conf,GDH-TPI counter-2
NS(=O)(=O)c1ccc(CCNC(=O)c2cc(-c3cccs3)nc3ccccc23)cc1,.,0.6,.,9.9,98.9*,.,+,+
Nc1cc2nc[nH]c2cc1N,.,-4.6,.,10.5,31.8*,.,54.5*,50.5*
Cc1nc2ccc(NC(=O)N3CCOCC3)cc2nc1C,-3.6,-2.6,0.3,8.9,42.6*,-11.4,+,147.3*
COc1ccc(/C=C/C(=O)Nc2ccc3nc4n(c(=O)c3c2)CCCC4)cc1,0.6,-2.6,-1.6,17.8,-1.4,-6.4,.,.
O=C(O)/C=C/c1ccc([N+](=O)[O-])o1,81.1,.,-1.2,13.2,-4.9,2.9,.,.
Fc1ccc(-n2c(-c3cccs3)nc3nc4ccccc4nc32)cc1,8.2,-16.1,0.8,4.4,80.8*,3.5,0.3,-4.3
CCC1CCCCN1Cc1nc2ccccc2c(=O)n1CC(C)=O (centres undefined),-2.3,1.1,-2.6,18.8,-1.7,-0.8,.,.
O=C(COc1ccc2c3c(c(=O)oc2c1)CCCC3)NCc1ccccn1,4.9,-2.1,-2.2,8.6,86.3*,5.9,+,+
O=C(OCC(=O)N1CCN(c2ccccc2)CC1)c1ccccc1OC(F)F,-0.2,-1.8,0.4,-5.8,-0.4,1.5,.,.
CCCn1c(=O)[nH]c(=O)c2c(C(=O)OCC)cc(-c3cccs3)nc21,9.9,-3.0,1.0,8.8,88.8*,2.6,100.1*,86.9*
O=C(Nc1cccc2ccccc12)c1cccc(F)c1,20.2,2.0,-1.3,-6.9,0.8,.,.,.
Cc1c(C)c2ccc(OCC(=O)NCCCn3ccnc3)cc2oc1=O,-0.9,0.6,0.0,12.6,62.0*,-4.8,195.3*,138.4*
CN(C(=O)c1cccs1)c1ccccc1C(=O)O,-12.9,-2.2,-0.9,8.4,27.0*,-1.4,3.8,3.4
O=C(CCCn1c(=S)[nH]c2cc3c(cc2c1=O)OCO3)N1CCN(c2ccc(Cl)cc2)CC1,6.5,1.2,2.1,1.8,-1.5,-5.9,.,.
CCCCn1nc2cc(C(=O)NC3CCCc4ccccc43)ccc2c1OCC (centres undefined),12.3,6.1,0.8,3.1,36.4*,0.7,184.0*,131.6*
CCOc1ccc(CCNC(=O)COC(=O)COc2ccc(C#N)cc2)cc1OCC,-0.8,.,3.9,-3.2,6.2,0.2,.,.
CCN(CC)CCCN(Cc1cc2cc(OC)c(OC)cc2[nH]c1=O)C(=O)Nc1ccccc1,-4.1,-0.5,1.1,14.1,13.2,1.7,.,.
O=c1c2[nH]c3ccccc3c2ncn1CCN1CCOCC1,?,.,1.4,-3.6,4.0,3.4,.,.
Cc1ccc(C(=O)N2CCN(c3ccc(N4CCOCC4)nn3)CC2)cc1,-0.1,-2.8,1.4,-6.5,37.4*,-0.9,+,+
CCOC(=O)NN1C(=O)c2ccccc2NC1c1ccc(OC)cc1 (centres undefined),5.2,-11.2,-1.4,8.5,40.1*,3.8,140.5*,119.5*
Cc1ccc(C(=O)c2ccc([N+](=O)[O-])cc2)cc1,3.8,2.3,-0.4,7.4,0.6,-6.1,.,.
COc1ccc(OC)c(CN2CCN(C(=O)c3ccc(C)c(S(=O)(=O)Nc4ccccc4OC)c3)CC2)c1,.,.,.,3.1,1.7,.,.,.
O=C(NCCN1CCOCC1)C(=O)NCc1ccco1,2.5,-1.6,-4.2,7.1,-0.2,2.9,.,.
CCOc1ncnc2c1[nH]c1ccccc12,-3.2,1.0,0.1,14.0,36.7*,3.7,34.9*,27.6*
COc1ccc(-c2cc3nc4ccccc4n3c(N)c2C#N)cc1,2.0,-0.9,3.5,30.4,40.8*,-18.0,+,+
SMILES,Mtb bLac sens,RecA intein inh,UGM FP inh,GDH-TPI counter-1,Mtb FBA inh,Rv3671c inh,Mtb FBA inh conf,GDH-TPI counter-2
Cc1ccc(OCC(=O)N2CCC(C)CC2)c([N+](=O)[O-])n1,1.5,.,1.0,6.6,2.9,-3.9,.,.
CCc1cc(=O)n2[nH]c(-c3ccccc3)c(-c3ccccc3)c2n1,0.1,-0.5,-0.1,11.6,33.9*,4.2,149.9*,111.0*
Cc1ccc(C(=O)N(CC(=O)NC2CCCC2)c2ccccc2C)s1,-2.9,2.6,-3.6,-1.9,3.5,-4.0,.,.
O=C(/C=C/c1cn(-c2ccccc2)nc1-c1cccs1)NCCN1CCOCC1,1.2,3.9,-1.0,26.2,45.5*,-8.4,142.7*,86.9*
COc1cc2c(cc1OC)C(c1ccc(-c3cc(Cl)ccc3Cl)o1)=NCC2,43.1,5.6,1.2,14.2,0.5,-4.2,.,.
Cc1cc(Cl)ccc1C(O)c1ncc(-c2ccc(C(F)(F)F)cc2)[nH]1 (centres undefined),.,.,.,4.0,-3.0,.,.,.
C[C@@H]1CN([C@H](C)CO)S(=O)(=O)c2ccc(-c3ccc(C#N)cc3)cc2O[C@H]1CN(C)C(=O)Nc1cc(F)ccc1F,.,.,.,12.8,4.6,.,.,.
Nc1cc(N)cc(C(=O)OCC(=O)Nc2cc(S(=O)(=O)N3CCCCC3)ccc2Cl)c1,-1.2,1.7,0.3,15.8,-0.4,6.4,.,.
Nc1c(C(=O)NCCc2ccccc2)c2nc3ccccc3nc2n1CCN1CCOCC1,98.6,-22.0,0.7,4.6,27.5*,0.8,72.9*,53.3*
COc1cccc(/C=C/c2[nH]c(=O)[nH]c(=O)c2[N+](=O)[O-])c1O,.,-1.5,2.2,14.0,-4.6,6.2,.,.
CCNC(=O)C1(C)CCCN1C(=O)c1c(F)cccc1F (centres undefined),.,.,.,14.6,3.1,.,.,.
O=C1N/C(=N/N=C/c2ccccc2O)SC1Cc1ccc(F)cc1 (centres undefined),99.4,-1.6,0.8,26.6,2.1,1.8,.,.
O=C(COc1ncnc2scc(-c3ccc(Cl)cc3)c12)NCc1ccco1,92.0,1.0,-0.1,0.8,82.6*,-2.3,4.8,-2.4
CC1(C)N=C(N)N=C(N)N1CCCCc1ccccc1,.,.,.,0.5,-0.4,.,.,.
CC(C)CC(=O)Nc1ccc2nn(-c3ccccc3)nc2c1,86.0,3.8,-1.2,18.3,72.5*,-12.9,3.0,-0.6
O=C(Nc1ccc2c(c1)nc1n2CCN(Cc2ccccc2)C1)NC1CCCCC1,-4.8,13.1,-3.6,8.1,80.0*,-1.6,16.1,11.0*
CCCNC(=O)c1ccc(-c2nc3ccccc3s2)s1,51.2,-5.8,1.5,32.3*,48.2*,-19.7,99.6*,65.9*

# Screens as filed in PubChem.
